The results in this text go back to PubChem BioAssay (Tox21).

The target of assay [1] is Cytochrome P450 1A2 (Homo sapiens) (UniProt P05177). The assay is described as follows: Cytochrome P450 Family 1 Subfamily A Member 2 (CYP1A2) small molecule antagonists: luciferase reporter qHTS assay (AID 1671199). An outline of the steps:
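Luminescence readout (relative luminescence units) after luciferin detection reagent, 20 min RT. Preceded by 1 h room-temperature CYP1A2 reaction with NADPH regeneration solution following 10 min compound preincubation with enzyme and proluciferin substrate. Furafylline positive control.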

The target of assay [2] is Voltage-gated inwardly rectifying potassium channel KCNH2 (Homo sapiens) (UniProt Q12809). The assay is described as follows: Human Ether-a-go-go-Related Gene (hERG) channel small molecule antagonists: fluorescence cell-based qHTS assay (AID 1671200). In a few lines:
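Fluorescence at 540 nm emission (480 nm excitation) was recorded kinetically for 2 min at 1-second intervals once the thallium-containing stimulus reached cells previously loaded with FluxOR II dye.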

Assay [3] addresses Cytochrome P450 3A4 (Homo sapiens) (UniProt P08684). Briefly: Cytochrome P450 Family 3 Subfamily A Member 4 (CYP3A4) small molecule antagonists: luciferase reporter qHTS assay (AID 1671201). An outline of the steps: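 qHTS, 1536-well. CYP3A4 + proluciferin substrate, cpd 10 min RT → NADPH regen 1 h RT → detection reagent 20 min → luminescence (RLU). Ketoconazole positive control.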

Where “and” joins values, the source holds several entries; their conditions need not be identical. Equal entries are not always repeated. Inconclusive results are not listed. The source holds several records for some structures; these can differ, active in one and inactive in another. Calls of active or inactive are those of the source. The call rests on the fitted dose curve; in most records, active means well fitted curve in the direction sought with a large enough effect in the repeat runs; inconclusive means weak or mixed curves; inactive means no such curve, though single readings can be large; an effect the other way counts as inactive or inconclusive.
Further: nearly all actives have a fitted effect of over 50% in size.
Potency means the concentration at half of the fitted maximal effect.

Chain of Voltage-gated inwardly rectifying potassium channel KCNH2 (Homo sapiens) (Q12809 whole entry, looked up): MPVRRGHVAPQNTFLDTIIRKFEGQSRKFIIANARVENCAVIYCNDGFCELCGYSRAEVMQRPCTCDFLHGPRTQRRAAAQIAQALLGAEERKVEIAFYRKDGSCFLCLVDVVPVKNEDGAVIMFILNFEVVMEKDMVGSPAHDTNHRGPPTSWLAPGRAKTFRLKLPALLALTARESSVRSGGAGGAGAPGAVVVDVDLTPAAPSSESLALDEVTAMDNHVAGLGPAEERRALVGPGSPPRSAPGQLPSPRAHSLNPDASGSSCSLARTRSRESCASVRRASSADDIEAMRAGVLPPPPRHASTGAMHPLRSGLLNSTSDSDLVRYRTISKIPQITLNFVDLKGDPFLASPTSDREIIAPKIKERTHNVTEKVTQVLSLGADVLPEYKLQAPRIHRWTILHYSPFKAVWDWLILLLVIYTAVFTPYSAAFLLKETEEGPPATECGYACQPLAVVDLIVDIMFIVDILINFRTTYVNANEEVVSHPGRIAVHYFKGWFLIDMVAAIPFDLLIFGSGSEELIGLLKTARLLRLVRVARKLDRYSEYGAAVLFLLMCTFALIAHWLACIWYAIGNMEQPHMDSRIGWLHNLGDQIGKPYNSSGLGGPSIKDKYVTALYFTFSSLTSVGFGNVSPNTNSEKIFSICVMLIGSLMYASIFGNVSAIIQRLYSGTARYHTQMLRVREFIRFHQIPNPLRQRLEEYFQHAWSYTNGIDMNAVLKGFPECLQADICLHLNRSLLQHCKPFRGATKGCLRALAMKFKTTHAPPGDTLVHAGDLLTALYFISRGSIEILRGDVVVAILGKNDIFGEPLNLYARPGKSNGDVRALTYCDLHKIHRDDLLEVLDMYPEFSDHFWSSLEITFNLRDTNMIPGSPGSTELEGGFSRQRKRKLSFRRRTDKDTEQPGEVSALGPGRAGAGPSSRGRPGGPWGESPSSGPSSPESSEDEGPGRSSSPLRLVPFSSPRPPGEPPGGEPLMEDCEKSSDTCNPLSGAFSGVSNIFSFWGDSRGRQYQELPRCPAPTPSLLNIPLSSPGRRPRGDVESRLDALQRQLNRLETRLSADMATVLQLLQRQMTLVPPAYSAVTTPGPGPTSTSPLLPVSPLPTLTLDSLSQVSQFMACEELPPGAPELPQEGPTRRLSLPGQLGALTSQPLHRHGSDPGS
Chain of Cytochrome P450 3A4 (Homo sapiens) (P08684 whole entry, looked up): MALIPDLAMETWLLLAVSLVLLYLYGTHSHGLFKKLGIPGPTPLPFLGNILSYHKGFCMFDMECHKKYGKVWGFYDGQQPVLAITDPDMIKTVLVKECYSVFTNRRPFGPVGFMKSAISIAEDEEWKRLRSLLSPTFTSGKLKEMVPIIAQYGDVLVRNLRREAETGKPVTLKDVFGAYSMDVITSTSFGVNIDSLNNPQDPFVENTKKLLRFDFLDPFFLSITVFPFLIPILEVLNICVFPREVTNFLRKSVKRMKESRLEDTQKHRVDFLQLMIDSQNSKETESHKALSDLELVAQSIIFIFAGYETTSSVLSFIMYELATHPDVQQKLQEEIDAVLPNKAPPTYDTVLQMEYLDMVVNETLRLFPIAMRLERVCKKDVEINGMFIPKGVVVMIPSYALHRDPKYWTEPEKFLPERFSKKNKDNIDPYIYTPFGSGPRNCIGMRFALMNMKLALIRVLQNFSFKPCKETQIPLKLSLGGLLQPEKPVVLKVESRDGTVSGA
Chain of Cytochrome P450 1A2 (Homo sapiens) (P05177 whole entry, looked up): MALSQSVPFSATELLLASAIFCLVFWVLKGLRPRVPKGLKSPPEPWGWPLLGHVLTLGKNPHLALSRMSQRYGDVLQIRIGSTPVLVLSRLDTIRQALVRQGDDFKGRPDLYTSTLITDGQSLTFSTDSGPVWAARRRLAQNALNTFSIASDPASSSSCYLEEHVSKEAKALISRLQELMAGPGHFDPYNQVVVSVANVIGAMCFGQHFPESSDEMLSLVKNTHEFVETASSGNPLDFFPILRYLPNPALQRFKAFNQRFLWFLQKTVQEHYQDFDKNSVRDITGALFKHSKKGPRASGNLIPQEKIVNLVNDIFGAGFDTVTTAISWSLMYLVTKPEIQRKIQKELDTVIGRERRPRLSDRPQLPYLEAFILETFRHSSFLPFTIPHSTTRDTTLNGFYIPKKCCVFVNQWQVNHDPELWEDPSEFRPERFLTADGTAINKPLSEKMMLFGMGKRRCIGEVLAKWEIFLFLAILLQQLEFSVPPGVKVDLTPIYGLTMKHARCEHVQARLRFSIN

In the case of `IC(I)I`, the Potency in assay [1] was 25.2 µM (active).

As for `Oc1c(Cl)ccc(Cl)c1Cl`, in assay [1], the Potency was 35.5 µM (active) and 35.6 µM (active). Besides, the Potency result in assay [2] and in assay [3] was “inactive” each time.

For the compound `C=C[C@H]1CN2CC[C@H]1C[C@@H]2[C@@H](O)c1ccnc2ccc(OC)cc12`, the Potency entry in assay [1] is “inactive”.

On to `COc1ccc2nc(N)sc2c1`, for which the Potency in assay [1] was 22.5 µM (active) and 31.7 µM (active). Also, the Potency result in assay [2] is “inactive”.

As to `OC[C@H]1O[C@@H]2O[C@H]3[C@H](O)[C@@H](O)[C@@H](O[C@H]4[C@H](O)[C@@H](O)[C@@H](O[C@H]5[C@H](O)[C@@H](O)[C@@H](O[C@H]6[C@H](O)[C@@H](O)[C@@H](O[C@H]7[C@H](O)[C@@H](O)[C@@H](O[C@H]1[C@H](O)[C@H]2O)O[C@@H]7CO)O[C@@H]6CO)O[C@@H]5CO)O[C@@H]4CO)O[C@@H]3CO`, the Potency result in assay [1], in assay [2] and in assay [3] was “inactive” in each case.

Regarding `CCCCCCCC/C=C\CCCCCCCC(=O)O`, the Potency entry in assay [1], in assay [2] and in assay [3] was “inactive” each time.

For the compound `CCCCCC=O`, the Potency result in assay [1] and in assay [3] was “inactive” in each case.

`FC(F)(F)C(Cl)Br` (configuration not stated): the Potency entry in assay [1] and in assay [3] was “inactive” each time.

As for `Cc1ccc2c(c1)C(=O)OC2=O`, the Potency entry in assay [1], in assay [2] and in assay [3] was “inactive” throughout.

As for `C=CCNCC=C`, the Potency result in assay [1] was “inactive and 39.9 µM (active)”. The Potency entry in assay [3] is “inactive”.

`Cc1ccc(C(C)(C)C)c(O)c1`: in assay [1], the Potency was 71 µM (active). Also, the Potency entry in assay [3] was “inactive”.

On to `CCCCCC1C(=O)CCC1CC(=O)OC` (configuration not stated), for which the Potency in assay [1] was 28 µM (active) and 28.3 µM (active). Further, the Potency entry in assay [2] and in assay [3] was “inactive” throughout.

As to `O=C(O)CCCC(=O)O`, the Potency in assay [1] is 34.9 µM (active) and inactive. In addition, the Potency entry in assay [2] and in assay [3] was “inactive” throughout.

With `CC(=O)[C@H]1CC[C@H]2[C@@H]3CC=C4C[C@@H](O)CC[C@]4(C)[C@H]3CC[C@]12C`, the Potency result in assay [1] and in assay [3] was “inactive” throughout.

For the compound `Brc1nc2ccccc2s1`, the Potency in assay [1] was 31.6 µM (active) and 14.2 µM (active). The Potency result in assay [2] and in assay [3] was “inactive” in each case.

As to `O=C1CCc2ccccc2O1`, the Potency result in assay [1] and in assay [3] was “inactive” each time.

In the case of `Cc1ccc([N+](=O)[O-])c(C)c1`, the Potency entry in assay [1] and in assay [3] was “inactive” throughout.

Turning to `CCCOCCO`, the Potency result in assay [1], in assay [2] and in assay [3] was “inactive” each time.

As for `Cc1ccc(/C(=C\CN2CCCC2)c2ccccn2)cc1`, the Potency entry in assay [1] and in assay [3] was “inactive” throughout. Besides, the Potency in assay [2] was 18.3 µM (active) and 10.7 µM (active).

In the case of `C=CCCCCCCCCCC`, the Potency result in assay [1], in assay [2] and in assay [3] was “inactive” each time.

With `O=Cc1ccccc1C=O`, in assay [1], the Potency was 63.3 µM (active) and inactive. The Potency result in assay [2] and in assay [3] was “inactive” each time.

Turning to `COCCOCCOCCO`, the Potency result in assay [1], in assay [2] and in assay [3] was “inactive” each time.

`CN(C)/N=N/c1nc[nH]c1C(N)=O`: the Potency entry in assay [1] is “inactive and 34.7 µM (active)”. The Potency entry in assay [2] and in assay [3] was “inactive” each time.

For the compound `CC(=O)Oc1c(C)c(C)c2c(c1C)CC[C@@](C)(CCC[C@H](C)CCC[C@H](C)CCCC(C)C)O2`, the Potency entry in assay [1], in assay [2] and in assay [3] was “inactive” throughout.

`NCCOCCO`: the Potency result in assay [1], in assay [2] and in assay [3] was “inactive” throughout.

With `c1ccc2ncccc2c1`, the Potency result in assay [1] is “inactive and 35.6 µM (active)”. For the same compound, the Potency entry in assay [2] and in assay [3] was “inactive” each time.

Turning to `CC(=O)O[C@]1(C(C)=O)CC[C@H]2[C@@H]3C=C(C)C4=CC(=O)CC[C@]4(C)[C@H]3CC[C@@]21C`, the Potency entry in assay [1], in assay [2] and in assay [3] was “inactive” each time.

For `C=CC(=O)OCCCC`, the Potency entry in assay [1] and in assay [3] was “inactive” throughout.

Consider `CC/C=C\C/C=C\C/C=C\CCCCCCCC(=O)O`, for which, in assay [1], the Potency entry was “inactive”. Further, the Potency entry in assay [3] is “inactive and 39.9 µM (active)”.

As for `CC(=O)Nc1ccc2c(c1)Cc1cc(NC(C)=O)ccc1-2`, the Potency entry in assay [1], in assay [2] and in assay [3] was “inactive” in each case.

With `C1COCCN1`, the Potency entry in assay [1], in assay [2] and in assay [3] was “inactive” in each case.

With `ClC/C=C/CCl`, the Potency entry in assay [1] and in assay [3] was “inactive” each time.

For `Nc1ccc(N)c(Cl)c1`, the Potency in assay [1] was 39.8 µM (active) and 35.6 µM (active); in assay [3] it was 2.51 µM (active) and 5.64 µM (active).

With `CCO[Si](CCCNC(N)=O)(OCC)OCC`, the Potency entry in assay [1] and in assay [3] was “inactive” each time.

Regarding `Nc1ccc2c(O)cc(S(=O)(=O)O)cc2c1`, the Potency entry in assay [1], in assay [2] and in assay [3] was “inactive” throughout.

Consider `Cc1ccc(S(=O)(=O)NCl)cc1`, for which the Potency result in assay [1] is “inactive and 75.1 µM (active)”. The Potency entry in assay [2] and in assay [3] was “inactive” in each case.

`C/C=C/C(=O)N(CC)c1ccccc1C`: in assay [1], the Potency is 31.7 µM (active) and inactive. Further, the Potency entry in assay [2] and in assay [3] was “inactive” in each case.

`Cc1ccc(S(=O)(=O)O)cc1C`: the Potency result in assay [1], in assay [2] and in assay [3] was “inactive” each time.

Regarding `OC[C@@H](O)[C@@H](O[C@@H]1O[C@H](CO)[C@H](O)[C@H](O)[C@H]1O)[C@H](O)[C@@H](O)CO`, the Potency in assay [1] is 35.1 µM (active) and inactive. Further, the Potency result in assay [3] was “inactive”.

Turning to `C1CN(SSN2CCOCC2)CCO1`, the Potency in assay [1] is 62.6 µM (active) and 39.9 µM (active). In addition, the Potency result in assay [2] and in assay [3] was “inactive” in each case.
